Test results from PubChem BioAssay (NCATS).
Values joined by “and” are separate entries in the source; they are usually repeats but may differ in a detail not shown here. Equal entries are not always repeated. Inconclusive results are not listed. Active and inactive are the calls of the source. Unless noted, calls follow the shape of the dose curve; as a rule, active = well fitted curve in the direction sought with a large enough effect; inconclusive = small, poorly fitted or top-dose-only effect, or another doubt; inactive = no such curve, though single readings can be large; an effect the other way counts as inactive or inconclusive.

Key:
[1] = qHTS Assay for Identifying Gametocytocidal Compounds (AID 743244); also: potency is read from the fitted curve at half-maximal effect;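 as to max response: % is scaled to controls: 0 for no effect and ±100 for the full control effect; actives lower the fluorescent signal which means gametocytes are killed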; conditions: P. falciparum 3D7 stage III-V gametocytes, alamarBlue, 72 h; max response: stronger effect = lower value
Outline: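 3D7 gametocytes, stages III–V, 20,000/well; cpd 72 h, 37 °C/5% CO2; + alamarBlue 24 h; fluor. Ex 525/Em 598.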

[2] = qHTS profiling of the MIPE4 collection as inhibitors of Plasmodium falciparum (3D7) proliferation (AID 743344; call rule not given here;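 also: scaled between DMSO vehicle wells and 0.29 µM artemisinin as full inhibition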); conditions: P. falciparum 3D7 in erythrocytes, SYBR Green DNA fluorescence, 72 h; at 28.5 µM (top of the series) unless noted
Outline: (§1)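 Parasite DNA was quantified by SYBR Green I fluorescence (ex 485, em 535 nm) after overnight lysis in saponin/Triton buffer at room temperature. Cultures at 0.3% parasitemia and 2.5% hematocrit were first exposed to compound for 72 h at 37 C; signals were normalised to artemisinin (0.29 uM) and vehicle wells.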

[3] = qHTS profiling for inhibitors of Plasmodium falciparum (3D7) proliferation (AID 743322);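 also: infected erythrocytes exposed to compound for 72 h before lysis; 100% = DMSO vehicle wells and 0% = 0.29 µM artemisinin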; conditions: P. falciparum 3D7 proliferation; at 28.7 µM (top of the series)
Outline: as §1

[4] = qHTS profiling for inhibitors of Plasmodium falciparum (DD2) proliferation (AID 743323; call rule not given here); conditions: lower = more inhibition; at 28.7 µM (top of the series)
Outline: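 SYBR Green fluorescence (ex 485, em 535 nm) of lysed cultures gives parasite DNA content; wells normalized to artemisinin (0.29 uM) and DMSO controls. Infected red cells: 0.3% parasitemia, 2.5% hematocrit, 72 h, 37 C.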

[5] = qHTS profiling for inhibitors of Plasmodium falciparum (HB3) proliferation (AID 743324); conditions: Plasmodium falciparum HB3 blood-stage proliferation; at 28.7 µM (top of the series);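 also: 100% = DMSO vehicle wells and 0% = artemisinin-treated control wells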
Outline: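 SYBR Green fluorescence (485 ex/535 em) of lysed cultures, incubated overnight at room temperature in the dark, quantifies parasite DNA. Infected erythrocytes at 0.3% parasitemia and 2.5% hematocrit were exposed 72 h; values normalized to DMSO and 0.29 uM artemisinin controls.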

[6] = qHTS assay for small molecule agonists of the antioxidant response element (ARE) signaling pathway measured by Nrf2-dependant transcriptional activity (AID 720636; active = well fitted curve in the direction sought with a large enough effect in the repeat runs; an effect the other way counts as inactive or inconclusive; also: % of control where 0% means no effect)
Outline: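 Quantitative HTS format in HepG2 cells stably expressing an ARE-luciferase reporter; 16 hr compound treatment at 37 C, luciferase signal detected with ONE-Glo.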

[7] = qHTS assay for small molecule agonists of the antioxidant response element (ARE) signaling pathway measured by Nrf2-dependant transcriptional activity - cell viability counter screen (AID 720653; active = well fitted curve in the direction sought with a large enough effect in the repeat runs; an effect the other way counts as inactive or inconclusive; also: % is scaled to controls: 0 for no effect and ±100 for the full control effect); conditions: ARE-bla HepG2 viability, CellTiter-Glo ATP luminescence, 16 h; max response: stronger effect = lower value
Outline: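 Cytotoxicity counter screen: intracellular ATP quantified by CellTiter-Glo luminescence in the same ARE-bla HepG2 plates, after 16 h compound exposure and a 2 h beta-lactamase substrate step.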

[8] = qHTS assay for cell viability of HEK293 cells (AID 743288); conditions: ATP luminescence (CellTiter-Glo), 18 h; max response: stronger effect = lower value; also: % is scaled to controls: 0 for no effect and ±100 for the full control effect; nearly all actives have a fitted effect of over 50% in size
Outline: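 Viable-cell counts were inferred from luciferase-based ATP content in HEK293 cells seeded at 2,000/well, pre-incubated ≥5 h, then dosed with DMSO-solubilised compounds for 18 h at 37 C.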

[9] = qHTS assay for cell viability of the p53RE-bla HCT-116 cell line (AID 743292); also: % is scaled to controls: 0 for no effect and ±100 for the full control effect; nearly all actives have a fitted effect of over 55% in size
Outline: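 Viability of compound-treated p53RE-bla HCT-116 cells is taken from ATP-dependent luciferase luminescence. Treatment lasts 16 h at 37 C after a 5 h settling period; detection follows 30 min at room temperature.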

[10] = qHTS assay for small molecule antagonists of the retinoid-related orphan receptor gamma (ROR-gamma) signaling pathway - cell viability counter screen (AID 720652; active = well fitted curve in the direction sought with a large enough effect in the repeat runs; an effect the other way counts as inactive or inconclusive;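 also: CHO reporter cells with doxycycline-induced ROR-gamma expression; compound exposure lasted 16 hr before ATP read; % is scaled to controls: 0 for no effect and ±100 for the full control effect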)
Outline: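 ATP-based viability readout in the ROR-gamma reporter CHO cells after 16 hr compound exposure under doxycycline induction.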

SMILES: C[C@@H](CN1CC(=O)NC(=O)C1)N1CC(=O)NC(=O)C1
- max response [1]: 9.49% (inactive)
- parasite growth, % of DMSO control [2]: 74.5%

SMILES: CC1=CC(=O)c2ccccc2C1=O
- Potency [1]: 12.6 µM (active)
- remaining parasite growth % (stronger effect = lower value) [3]: 0.179%
- activity, percent of control [4]: 0.841%
- remaining proliferation (% of control), lower = more inhibition [5]: 4.17%
- parasite growth, % of DMSO control [2]: 40.3%

SMILES: CC(=O)CC(c1ccccc1)c1c(O)c2ccccc2oc1=O (configuration not stated)
- outcome [6]: inactive
- max response [7]: 12% (inactive)
- max response [8]: 0.884% (inactive)
- Potency [9]: inactive

SMILES: CC[C@H](C)C(=O)O[C@H]1C[C@@H](C)C=C2C=C[C@H](C)[C@H](CC[C@@H]3C[C@@H](O)CC(=O)O3)[C@H]21
- outcome [6]: inactive
- max response [7]: -3.79% (inactive)
- max response [1]: 4.74% (inactive)
- max response [8]: -9.34% (inactive)
- Potency [9]: inactive
- parasite growth, % of DMSO control [2]: 73.9%

SMILES: CC1=NN(c2ccccc2)C(=O)C1
- outcome [6]: inactive
- Potency [10]: inactive
- max response [7]: -3.99% (inactive) and -6.22% (inactive)
- max response [1]: -1.13% (inactive)
- max response [8]: -6.75% (inactive) and -3.56% (inactive)
- Potency [9]: inactive
- parasite growth, % of DMSO control [2]: 89.4%

SMILES: O=S(=O)(O)CCS
- max response [1]: -4.29% (inactive)
- parasite growth, % of DMSO control [2]: 87.9%

SMILES: O=c1cc(O)c(Cl)c[nH]1
- max response [1]: 10.3% (inactive)
- parasite growth, % of DMSO control [2]: 29%

SMILES: S=P(N1CC1)(N1CC1)N1CC1
- outcome [6]: inactive
- max response [7]: -3.97% (inactive)
- max response [1]: 9.1% (inactive) and 8.65% (inactive)
- max response [8]: -14.8% (inactive)
- Potency [9]: inactive
- parasite growth, % of DMSO control [2]: 11.7%

SMILES: CC(C)OC(=O)OCOP(=O)(CO[C@H](C)Cn1cnc2c(N)ncnc21)OCOC(=O)OC(C)C
- max response [1]: 5.62% (inactive) and 30.5% (inactive)

SMILES: Nc1nc(N)nc(-c2cc(Cl)ccc2Cl)n1
- max response [1]: 11.2% (inactive)
- parasite growth, % of DMSO control [2]: 83.2%

SMILES: CCN(C)C(=O)Oc1cccc([C@H](C)N(C)C)c1
- max response [1]: -3.35% (inactive)

SMILES: CCn1cc(C(=O)O)c(=O)c2cc(F)c(N3CCNCC3)cc21
- max response [1]: 1.43% (inactive) and -0.58% (inactive)

SMILES: CCC(=O)O[C@]1(C(=O)SCF)[C@H](C)C[C@H]2[C@@H]3C[C@H](F)C4=CC(=O)C=C[C@]4(C)[C@@]3(F)[C@@H](O)C[C@@]21C
- max response [1]: -5% (inactive)
- parasite growth, % of DMSO control [2]: 47.5%

SMILES: CN(Cc1cc(Br)cc(Br)c1N)C1CCCCC1
- max response [1]: -1.96% (inactive)
- parasite growth, % of DMSO control [2]: 44.4%

SMILES: CN(CCOc1ccc(CC2SC(=O)NC2=O)cc1)c1ccccn1 (configuration not stated)
- max response [1]: 11.4% (inactive)
- parasite growth, % of DMSO control [2]: 98.7%

SMILES: CCCOc1ccc(C(=O)OCCN(CC)CC)cc1N
- max response [1]: 14.8% (inactive)
- parasite growth, % of DMSO control [2]: 100%

SMILES: CCn1cc(C(=O)O)c(=O)c2cc(F)c(N3CCN(C)CC3)cc21
- max response [1]: 4.94% (inactive)
- parasite growth, % of DMSO control [2]: 206%

SMILES: CNS(=O)(=O)CCc1ccc2[nH]cc(C3CCN(C)CC3)c2c1
- max response [1]: 4.41% (inactive)
- parasite growth, % of DMSO control [2]: 97.5%

SMILES: Nc1nc(=S)c2[nH]cnc2[nH]1
- max response [1]: 3.77% (inactive) and 7.36% (inactive)
- parasite growth, % of DMSO control [2]: 93.4%

SMILES: CN(C)CCc1c[nH]c2ccc(C[C@H]3COC(=O)N3)cc12
- max response [1]: -7.68% (inactive)
- parasite growth, % of DMSO control [2]: 107%

SMILES: Cc1cccc(Nc2ccncc2S(=O)(=O)NC(=O)NC(C)C)c1
- max response [1]: -10.6% (inactive)
- parasite growth, % of DMSO control [2]: 93.3%

SMILES: CN1CCN(c2c(F)cc3c(=O)c(C(=O)O)cn4c3c2OCN4C)CC1
- max response [1]: 0.61% (inactive)
- parasite growth, % of DMSO control [2]: 90.8%

SMILES: CCCCOc1ccc(CC(=O)NO)cc1
- max response [1]: 1.51% (inactive)
- parasite growth, % of DMSO control [2]: 11.6%

SMILES: O=c1oc2c(O)c(O)cc3c(=O)oc4c(O)c(O)cc1c4c23
- max response [1]: 10.2% (inactive)
- parasite growth, % of DMSO control [2]: 4.91%

SMILES: CCOCC(O)COc1ccc(NC(=O)CC[S+](C)C)cc1 (configuration not stated)
- max response [1]: 2.79% (inactive)
- parasite growth, % of DMSO control [2]: 84%

SMILES: Cc1oc(=O)oc1CN1CCN(c2cc3c(cc2F)c(=O)c(C(=O)O)c2n3C(C)S2)CC1 (configuration not stated)
- max response [1]: 2.62% (inactive)
- parasite growth, % of DMSO control [2]: 24.1%
